Source: PubChem BioAssay
Calls of active or inactive are those of the source.

Tests used:
[1] = test system: PRMT1 (protein arginine N-methyltransferase 1); experiment: PRMT1 binders on small-molecule microarrays, primary screen, biochemical, small-molecule microarray, 635 nm fluorescence (AID 1088); conditions: small-molecule microarray binding, higher = more signal;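 note: binding of Prmt1 protein to compounds spotted on small-molecule microarray slides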
[2] = yeast growth modulation, basal conditions, primary screen, YJM789 clinical isolate, OD600, 24 h (AID 1089);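 note: growth of clinical yeast isolate S. cerevisiae YJM 789 seeded 1000 cells per well; test concentration not given here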; conditions: S. cerevisiae YJM789 growth, higher = more signal, called active from +8 up or from −8 down
[3] = fission yeast growth modulation, primary screen, strain 972, OD600, 24 h, no modulator (AID 1090);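 note: basal condition with compound alone and no growth modifier present; test concentration not given here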; conditions: S. pombe 972 growth, higher = more signal, called active from +8 up or from −8 down
[4] = S. cerevisiae growth modulation with rapamycin, primary screen, strain BY4716, OD600, 96 h (AID 1091); conditions: higher = more signal, called active from +8 up or from −8 down; note: test concentration not given here
[5] = target: Torsin-1A-interacting protein 2 (Homo sapiens) (UniProt Q8NFQ8); experiment: LULL1 binders on small-molecule microarray, primary screen, cell lysate, human LULL1 lysate, 635/667 nm fluorescence (AID 1092); conditions: hLULL1 lysate binding, 635 nm fluorescence, higher = more signal;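 note: probe is lysate of COS7 cells overexpressing human LULL1; score merges per-feature 667 nm fluorescence with signal-to-noise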
[6] = E. coli growth modulation, two-sided OD650, primary screen, E. coli filamentation project, strain DRC41, 24 h (AID 1093); conditions: OD650, 24 h, higher = more signal, called active from +8 up or from −8 down;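 note: MC1000 strain lacking acrAB efflux and sulA so SOS filamentation is blocked; test concentration not given here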
[7] = small-molecule microarray binders of probe aLefty2, primary screen, biochemical, biotinylated probe, 635/667 nm fluorescence (AID 1094); conditions: higher = more signal;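 note: score merges spot fluorescence near 667 nm with spot signal-to-noise ratio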
[8] = test system: Noggin (protein binding on small-molecule microarray); experiment: Noggin binders on small-molecule microarray, primary screen, biochemical, 635/667 nm fluorescence (AID 1095); conditions: 635 nm fluorescence, higher = more signal;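 note: score merges 667 nm feature fluorescence with signal to noise over triplicate slides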
[9] = target: Neurogenic locus notch homolog protein 3 (Homo sapiens) (UniProt Q9UM47); experiment: NOTCH3 binders on small-molecule microarray, primary screen, biochemical, 635/667 nm fluorescence (AID 1096); conditions: NOTCH3 binding, 635 nm fluorescence, higher = more signal
[10] = small-molecule microarray binders of probe aEGFR, primary screen, biochemical, biotinylated probe, 635/667 nm fluorescence (AID 1097); conditions: higher = more signal;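 note: probe is a biotinylated anti-EGFR antibody binding compounds printed on slides; score combines fluorescence near 667 nm and signal to noise of each spot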
[11] = test system: Plasmodium falciparum Sir2 (PF13_0152, Sir2A); experiment: pfSir2 binders on small-molecule microarrays, primary screen, biochemical, small-molecule microarray, 635 nm fluorescence (AID 1098); conditions: small-molecule microarray binding, fluorescence 635 nm; higher = more signal;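 note: score merges spot fluorescence intensity with its signal-to-noise ratio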
[12] = small-molecule microarray binders of probe aDKK1, primary screen, biochemical, biotinylated probe, 635/667 nm fluorescence (AID 1099); conditions: higher = more signal;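 note: score merges 667nm spot fluorescence with signal to noise across triplicate slides; reference of the scale not given here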
[13] = small-molecule microarray binders of probe aCHRDL2, primary screen, biochemical, biotinylated probe, 635/667 nm fluorescence (AID 1100); conditions: higher = more signal
[14] = splicing luciferase reporter signal modulators, primary screen, spliceosome inhibition project, cell-based, HEK293, splice +/- reporter (AID 1101); conditions: luminescence, 24 h, higher = more signal, called active from +8 up or from −8 down;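 note: HEK293 cells carrying a splicing-competent luciferase reporter gene; test concentration not given here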
[15] = target: Fibroblast growth factor 10 (Homo sapiens) (UniProt O15520); experiment: FGF10 binders on small-molecule microarrays, primary screen, biochemical, small-molecule microarray, 635 nm fluorescence (AID 1102); conditions: FGF10 binding, fluorescence 635 nm, higher = more signal
[16] = test system: glycogen synthase kinase-3 (GSK3A per assay name; protocol says GSK3B); experiment: GSK3 binders on small-molecule microarrays, primary screen, biochemical, small-molecule microarray, 635 nm fluorescence, GSK3A (AID 1103); conditions: small-molecule microarray binding, fluorescence 635 nm; higher = more signal; note: the record names both GSK3A and GSK3B
[17] = target: Epidermal growth factor receptor (Homo sapiens) (UniProt P00533); experiment: EGFR binders on small-molecule microarrays, primary screen, biochemical, small-molecule microarray, 635 nm fluorescence (AID 1104); conditions: EGFR binding, higher = more signal;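 note: score merges 667 nm emission intensity with spot signal to noise over triplicate slides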
[18] = target: Follistatin-related protein 3 (Homo sapiens) (UniProt O95633); experiment: FSTL3 binders on small-molecule microarrays, primary screen, biochemical, small-molecule microarray, 635 nm fluorescence (AID 1105); conditions: FSTL3 binding, higher = more signal;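 note: score merges emission near 667 nm and signal to noise per printed spot across three slides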
[19] = target: Dickkopf-related protein 1 (Homo sapiens) (UniProt O94907); experiment: DKK1 binders on small-molecule microarrays, primary screen, biochemical, small-molecule microarray, 635 nm fluorescence scan (AID 1106); conditions: DKK1 binding, higher = more signal;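 note: score merges emission near 667 nm with signal to noise over three replicate slides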
[20] = test system: Inhibin beta A chain (activin A); experiment: INHBA (activin A) binders on microarrays, primary screen, biochemical, small-molecule microarray, 635 nm fluorescence scan (AID 1107); conditions: small-molecule microarray binding, higher = more signal;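 note: mouse activin A protein probed at 4.33 µg/mL on printed slides; score merges bound-protein fluorescence near 667 nm with spot signal-to-noise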

Sequence of Fibroblast growth factor 10 (Homo sapiens) (O15520 whole entry, looked up): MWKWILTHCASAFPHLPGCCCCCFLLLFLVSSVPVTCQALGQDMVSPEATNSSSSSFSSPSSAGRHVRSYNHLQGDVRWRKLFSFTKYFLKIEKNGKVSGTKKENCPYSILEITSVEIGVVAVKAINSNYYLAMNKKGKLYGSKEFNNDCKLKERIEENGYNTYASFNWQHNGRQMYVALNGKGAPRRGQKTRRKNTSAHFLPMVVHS
Sequence of Follistatin-related protein 3 (Homo sapiens) (O95633 whole entry, looked up): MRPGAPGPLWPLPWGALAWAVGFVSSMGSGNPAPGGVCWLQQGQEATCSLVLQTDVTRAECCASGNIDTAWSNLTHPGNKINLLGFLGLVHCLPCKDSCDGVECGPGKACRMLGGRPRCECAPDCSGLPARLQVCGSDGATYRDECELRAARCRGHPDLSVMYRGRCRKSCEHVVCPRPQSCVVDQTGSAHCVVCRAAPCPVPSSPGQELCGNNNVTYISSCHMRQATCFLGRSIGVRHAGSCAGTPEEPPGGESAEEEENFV
Sequence of Dickkopf-related protein 1 (Homo sapiens) (O94907 whole entry, looked up): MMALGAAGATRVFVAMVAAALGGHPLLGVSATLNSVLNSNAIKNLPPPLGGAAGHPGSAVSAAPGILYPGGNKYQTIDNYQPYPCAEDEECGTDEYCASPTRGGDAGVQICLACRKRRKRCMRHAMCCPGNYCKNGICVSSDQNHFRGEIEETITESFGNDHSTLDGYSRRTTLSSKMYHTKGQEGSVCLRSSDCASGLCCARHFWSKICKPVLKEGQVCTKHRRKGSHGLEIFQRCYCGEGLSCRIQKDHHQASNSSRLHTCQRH
Sequence of Neurogenic locus notch homolog protein 3 (Homo sapiens) (Q9UM47 whole entry, looked up): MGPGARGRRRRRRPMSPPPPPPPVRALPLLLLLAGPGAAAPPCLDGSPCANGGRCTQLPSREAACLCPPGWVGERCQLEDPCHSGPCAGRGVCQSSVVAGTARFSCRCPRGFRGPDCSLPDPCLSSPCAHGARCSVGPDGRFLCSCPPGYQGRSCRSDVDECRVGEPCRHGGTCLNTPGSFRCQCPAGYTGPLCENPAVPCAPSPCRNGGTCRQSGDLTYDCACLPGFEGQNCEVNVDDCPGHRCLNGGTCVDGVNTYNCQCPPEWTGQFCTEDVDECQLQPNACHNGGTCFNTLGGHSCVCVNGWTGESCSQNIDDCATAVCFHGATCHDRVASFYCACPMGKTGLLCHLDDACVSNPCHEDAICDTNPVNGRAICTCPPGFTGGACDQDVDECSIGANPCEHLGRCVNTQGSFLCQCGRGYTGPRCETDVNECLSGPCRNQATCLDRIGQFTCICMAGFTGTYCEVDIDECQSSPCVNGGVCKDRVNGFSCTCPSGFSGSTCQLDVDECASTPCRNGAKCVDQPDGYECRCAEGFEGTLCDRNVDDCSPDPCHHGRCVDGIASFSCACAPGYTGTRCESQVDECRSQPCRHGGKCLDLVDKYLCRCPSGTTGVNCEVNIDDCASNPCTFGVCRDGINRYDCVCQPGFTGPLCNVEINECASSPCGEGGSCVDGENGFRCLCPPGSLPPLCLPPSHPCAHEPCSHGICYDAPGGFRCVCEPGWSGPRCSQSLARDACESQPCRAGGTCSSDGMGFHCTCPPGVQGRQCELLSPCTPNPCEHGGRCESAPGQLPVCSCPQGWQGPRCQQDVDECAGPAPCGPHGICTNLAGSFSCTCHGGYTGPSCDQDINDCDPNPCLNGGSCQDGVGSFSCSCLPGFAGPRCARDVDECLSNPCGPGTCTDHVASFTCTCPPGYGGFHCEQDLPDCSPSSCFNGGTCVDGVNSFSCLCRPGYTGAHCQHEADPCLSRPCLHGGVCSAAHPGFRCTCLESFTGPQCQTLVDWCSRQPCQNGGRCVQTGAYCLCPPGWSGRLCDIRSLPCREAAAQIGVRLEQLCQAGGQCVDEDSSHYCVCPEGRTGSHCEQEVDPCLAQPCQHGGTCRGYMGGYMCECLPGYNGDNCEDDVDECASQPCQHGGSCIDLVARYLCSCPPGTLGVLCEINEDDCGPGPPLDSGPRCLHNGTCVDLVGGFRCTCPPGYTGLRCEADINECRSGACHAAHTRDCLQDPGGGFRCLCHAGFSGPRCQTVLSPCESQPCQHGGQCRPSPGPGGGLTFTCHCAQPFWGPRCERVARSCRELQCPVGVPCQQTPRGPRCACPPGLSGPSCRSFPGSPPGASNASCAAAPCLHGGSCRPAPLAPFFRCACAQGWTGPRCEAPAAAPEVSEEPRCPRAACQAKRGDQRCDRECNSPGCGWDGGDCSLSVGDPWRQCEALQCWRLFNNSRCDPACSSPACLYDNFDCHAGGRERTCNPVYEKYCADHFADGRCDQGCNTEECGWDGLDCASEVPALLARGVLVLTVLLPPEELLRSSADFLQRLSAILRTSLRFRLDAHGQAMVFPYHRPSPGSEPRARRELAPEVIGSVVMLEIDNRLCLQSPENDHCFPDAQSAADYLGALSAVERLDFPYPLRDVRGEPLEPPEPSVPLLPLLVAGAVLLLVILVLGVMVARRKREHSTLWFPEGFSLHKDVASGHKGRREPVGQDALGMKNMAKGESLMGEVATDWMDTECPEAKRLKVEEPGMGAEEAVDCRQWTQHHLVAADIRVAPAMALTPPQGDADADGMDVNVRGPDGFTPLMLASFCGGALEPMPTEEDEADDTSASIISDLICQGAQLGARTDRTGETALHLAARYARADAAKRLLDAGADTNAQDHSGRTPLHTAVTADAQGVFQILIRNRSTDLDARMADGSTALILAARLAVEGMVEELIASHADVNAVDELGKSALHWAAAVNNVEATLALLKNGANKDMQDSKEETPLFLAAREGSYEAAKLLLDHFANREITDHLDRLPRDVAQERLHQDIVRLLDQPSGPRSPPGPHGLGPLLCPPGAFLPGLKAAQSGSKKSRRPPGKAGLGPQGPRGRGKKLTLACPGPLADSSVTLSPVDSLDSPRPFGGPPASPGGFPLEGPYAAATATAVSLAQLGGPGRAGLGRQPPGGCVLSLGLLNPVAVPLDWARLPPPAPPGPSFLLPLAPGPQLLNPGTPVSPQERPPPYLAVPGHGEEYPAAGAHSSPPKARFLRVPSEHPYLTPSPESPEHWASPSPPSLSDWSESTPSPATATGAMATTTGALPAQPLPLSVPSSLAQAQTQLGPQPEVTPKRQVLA
Sequence of Epidermal growth factor receptor (Homo sapiens) (P00533 whole entry, looked up): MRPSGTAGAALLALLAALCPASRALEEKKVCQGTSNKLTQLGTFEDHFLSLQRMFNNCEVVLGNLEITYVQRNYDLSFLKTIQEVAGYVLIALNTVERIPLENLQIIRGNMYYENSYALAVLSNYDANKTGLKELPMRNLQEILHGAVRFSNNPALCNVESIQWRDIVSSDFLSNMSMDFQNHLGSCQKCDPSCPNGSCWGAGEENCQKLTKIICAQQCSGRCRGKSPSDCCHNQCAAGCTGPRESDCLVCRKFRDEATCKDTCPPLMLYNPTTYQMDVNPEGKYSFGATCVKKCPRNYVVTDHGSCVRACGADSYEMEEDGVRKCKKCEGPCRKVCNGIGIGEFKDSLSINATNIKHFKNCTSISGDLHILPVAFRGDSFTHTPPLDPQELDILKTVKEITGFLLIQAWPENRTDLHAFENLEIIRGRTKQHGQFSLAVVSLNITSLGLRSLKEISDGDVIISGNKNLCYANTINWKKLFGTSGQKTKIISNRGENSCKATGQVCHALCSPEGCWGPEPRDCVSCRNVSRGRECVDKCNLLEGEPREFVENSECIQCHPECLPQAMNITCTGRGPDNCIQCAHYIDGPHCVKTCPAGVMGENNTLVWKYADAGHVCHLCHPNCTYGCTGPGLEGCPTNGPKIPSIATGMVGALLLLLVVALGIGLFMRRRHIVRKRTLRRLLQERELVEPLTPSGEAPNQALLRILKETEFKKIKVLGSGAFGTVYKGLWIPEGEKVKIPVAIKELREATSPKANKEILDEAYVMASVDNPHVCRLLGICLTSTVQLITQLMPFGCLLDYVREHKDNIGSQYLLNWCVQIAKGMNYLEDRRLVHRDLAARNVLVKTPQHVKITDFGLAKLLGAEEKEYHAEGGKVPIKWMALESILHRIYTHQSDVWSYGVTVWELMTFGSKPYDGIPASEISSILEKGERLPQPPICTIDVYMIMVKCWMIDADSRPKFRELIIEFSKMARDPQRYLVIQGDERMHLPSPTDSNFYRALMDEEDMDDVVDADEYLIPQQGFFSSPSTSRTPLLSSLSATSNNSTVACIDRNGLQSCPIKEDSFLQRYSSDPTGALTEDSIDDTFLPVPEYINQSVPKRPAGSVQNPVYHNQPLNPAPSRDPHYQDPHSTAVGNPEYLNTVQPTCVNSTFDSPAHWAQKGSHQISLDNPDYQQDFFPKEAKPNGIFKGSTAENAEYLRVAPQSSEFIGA
Sequence of Torsin-1A-interacting protein 2 (Homo sapiens) (Q8NFQ8 whole entry, looked up): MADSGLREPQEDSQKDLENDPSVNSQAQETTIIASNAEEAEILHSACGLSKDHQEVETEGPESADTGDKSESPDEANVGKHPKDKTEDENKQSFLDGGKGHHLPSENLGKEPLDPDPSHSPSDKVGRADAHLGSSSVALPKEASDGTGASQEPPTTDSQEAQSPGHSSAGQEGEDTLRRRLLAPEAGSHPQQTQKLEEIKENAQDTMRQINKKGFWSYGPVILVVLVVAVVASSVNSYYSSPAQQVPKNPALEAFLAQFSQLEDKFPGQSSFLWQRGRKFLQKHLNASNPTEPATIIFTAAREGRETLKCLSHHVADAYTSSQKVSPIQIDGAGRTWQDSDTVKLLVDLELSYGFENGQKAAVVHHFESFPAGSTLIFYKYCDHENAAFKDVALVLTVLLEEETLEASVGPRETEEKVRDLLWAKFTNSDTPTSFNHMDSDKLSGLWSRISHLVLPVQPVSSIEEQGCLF

| SMILES | composite z-score [1] | z-score [2] | z-score [3] | z-score [4] | composite z-score [5] | z-score [6] | composite z-score [7] | composite z-score [8] | composite z-score [9] | composite z-score [10] | composite z-score [11] | composite z-score [12] | composite z-score [13] | z-score [14] | composite z-score [15] | composite z-score [16] | composite z-score [17] | composite z-score [18] | composite z-score [19] | composite z-score [20] |
| --- | --- | --- | --- | --- | --- | --- | --- | --- | --- | --- | --- | --- | --- | --- | --- | --- | --- | --- | --- | --- |
| COc1ccccc1CN1C(=O)c2ccccc2[C@@]2(Cc3ccccc3N(CCCN(C)C)C2=O)[C@@H]1c1ccc(CO)cc1 | 0.557 | 0.431 (inactive) | -1.23 (inactive) | -1.35 (inactive) | 0.425 | 0.276 (inactive) | -0.247 | 0.395 | 0.0593 | -0.0612 | 0.269 | -0.169 | -0.649 | -0.706 (inactive) | 0.165 | 0.0081 | 0.237 | 0.76 | 1.05 | 1.19 |
| C=CC[C@]12N=C(c3ccc(OCCCO)cc3)O[C@H]1c1ccccc1N(CCS(=O)(=O)c1ccccc1)C2=O | 1.49 | -1.07 (inactive) | -1.51 (inactive) | 0.811 (inactive) | 2.14 | 1.02 (inactive) | 0.0561 | 0.698 | 1.07 | -0.0828 | 1.43 | 0.419 | 0.777 | -2.04 (inactive) | 0.374 | 1.3 | 0.595 | 1.11 | 0.694 | 1.26 |
| [N-]=[N+]=NCc1ccccc1C[C@@]1(C(=O)NCC(O)CO)N=C(c2ccc(OCCCO)cc2)O[C@@H]1c1ccccc1 (stereo not given in full) | 0.303 | -0.213 (inactive) | -0.272 (inactive) | -0.37 (inactive) | 3.21 | 0.627 (inactive) | 0.202 | -0.962 | -1.12 | 0.0061 | 0.048 | 1.15 | 1.22 | -0.195 (inactive) | -0.181 | -0.538 | -0.455 | -1.3 | -1.58 | 0.377 |
| CC(C)NC(=O)[C@@H]1c2ccccc2C(=O)N(C(C)C)[C@H]1c1ccc(CO)cc1 | 1.44 | 0.549 (inactive) | 0.458 (inactive) | 0.386 (inactive) | 2.99 | 1.36 (inactive) | -0.0478 | -1.94 | -0.715 | -0.44 | -0.509 | -0.29 | 0.91 | -0.0664 (inactive) | -0.633 | 0.134 | -1 | -0.994 | -1.72 | -0.751 |
| C=C(CCCC)C(=O)CC[C@@H](OC(C)=O)c1ccc(CO)o1 | 1.54 | -4.06 (inactive) | -15.4 (active) | -2.36 (inactive) | -0.0891 | 0.246 (inactive) | -0.241 | 1.52 | 0.582 | -0.162 | 1.24 | -0.269 | -0.457 | 0.251 (inactive) | 1.12 | 0.179 | -0.353 | 0.523 | 0.0693 | 0.945 |
| CCOC(=O)C1=CC[C@@H](c2ccccc2)N(S(=O)(=O)c2ccc(C)cc2)[C@H]1c1ccc(CC)cc1 | 1.27 | 0.891 (inactive) | 1.94 (inactive) | 2.17 (inactive) | 2.02 | -0.315 (inactive) | 0.05 | -0.503 | 0.716 | 0.279 | 0.375 | 0.961 | 0.538 | 0.425 (inactive) | 0.393 | 1.17 | 0.221 | 0.395 | -0.112 | 0.965 |
| COc1cc(CO)cc(I)c1O[C@H]1C=C(C(=O)NCCO)C[C@@H](NC[C@@H]2CCCO2)[C@@H]1O | 1.35 | -0.396 (inactive) | -0.424 (inactive) | -0.0698 (inactive) | 1.91 | 1.6 (inactive) | -0.17 | 1.26 | 0.554 | -0.0033 | 0.922 | -0.349 | -0.204 | -0.466 (inactive) | 0.671 | 0.0227 | -0.0367 | 0.334 | 0.17 | -0.0437 |
| CCOc1ccc(N2C(=O)CSC2c2cccc([N+](=O)[O-])c2)cc1 (stereo not given) | 0.971 | 0.493 (inactive) | 0.527 (inactive) | 0.712 (inactive) | 1.63 | 1.01 (inactive) | -0.0555 | 0.154 | 0.699 | -0.0697 | 0.891 | -0.117 | -0.0935 | -0.105 (inactive) | 0.344 | 0.0863 | 0.354 | 0.241 | 0.168 | -0.0762 |
| C=CCNC(=O)[C@@H]1[C@H]2C(=O)O[C@H](c3ccccc3)[C@H](c3ccccc3)N2[C@H](c2ccc(OCCO)cc2)[C@@]12C(=O)N(C(=O)OCCOC)c1ccc(C#CCC(C(=O)OC)C(=O)OC)cc12 | 1.54 | 1.05 (inactive) | 0.552 (inactive) | 5.79 (inactive) | 2.39 | -0.0236 (inactive) | 0.0398 | 1.18 | 1.03 | 0.23 | 1.32 | 0.951 | 0.328 | 1.01 (inactive) | 1.07 | 1.28 | 0.719 | 1.1 | 1.29 | -0.0578 |
| O=C1O[C@@H](c2ccccc2)[C@@H](c2ccccc2)N2[C@@H](c3ccc(OCCO)cc3)[C@]3(C(=O)Nc4ccc(C#CCCO)cc43)[C@@H](C(=O)NC[C@H](O)c3ccccc3)[C@H]12 | 1.54 | 2.55 (inactive) | 1.19 (inactive) | 4.63 (inactive) | 2.71 | 0.695 (inactive) | 0.409 | 1.25 | 0.667 | 0.258 | 1.51 | 0.312 | 0.333 | -0.6 (inactive) | 0.84 | 0.905 | 0.94 | 0.956 | 0.687 | 0.73 |
